# Screening data (PubChem)
# In the library only some 2.5% were active in any assay of this set; here they are far more common.
# iPSC survival up = enhancers of single-cell hiPSC survival, primary screen, ATPlite luminescence; 100% = ROCK inhibitor wells, 0% = DMSO; survival enhancement, % at 20 µM; 0.044% of 360,000 active; in the data active means survival enhancement above about 18%;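 further: cells exposed to compounds for 16 hours before the ATP read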
# H9c2 protect = cardioprotection against H2O2-induced cell death, primary screen, uHTS, H9c2 cells, ATPLite luminescence. H9c2 cardiomyocytes, H2O2 injury protection, 2 h. protection from H2O2 cell death, % at 20 µM. 0.63% of 360,000 active. AID 588492, 2011;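 active means compounds giving at least 50% protection of heart cells from peroxide-induced death in the single-dose screen, raw or plate-pattern-corrected value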;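 further: 0% = DMSO wells with peroxide and 100% = DMSO wells without peroxide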
# CRFBP-R2 agonist = agonists of CRF-BP/CRF-R2 complex, primary screen, cell-based, HEK293, calcium dye fluorescence, uHTS; AID 588473, 2011; activation, % at 13.2 µM; calcium dye fluorescence (FLIPR); percent of saturating CRF peptide response; 0.46% of 350,000 active;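 active means activation of at least 50%, plus an integration ratio under a set limit after plate pattern correction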;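 further: plate controls were neutral control wells without compound for no effect and CRF at EC100 for full effect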
# CRFR2-BP antag = antagonists of CRF-BP/CRF-R2 complex, primary screen, cell-based, HEK293, calcium dye fluorescence, uHTS; CRF-induced calcium fluorescence; inhibition, % at 11.8 µM; 0.59% of 350,000 active;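 active means inhibition of the ligand-induced calcium signal above about 50% at the single tested concentration, limit read from the data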
# TAG inh = inhibitors of triacylglycerol accumulation, primary screen, cell-based, uHTS, fluorescence, H9c2; H9c2 cells, Nile Red lipid (TAG) fluorescence; cells loaded with 200 µM oleic acid; inhibition, % at 12.5 µM; 0.66% of 230,000 active; AID 651582, 2012;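 active means pattern-corrected inhibition of lipid staining of at least 50% with the nuclear-stain viability signal not falling by more than 50%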;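 further: 0% = DMSO wells and 100% = triacsin C control wells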
# SKN-1 block = suppressors of acrylamide-induced Pgst-4::GFP reporter in worms, primary screen, SKN-1 inhibitor project, whole organism, uHTS, GFP/RFP fluorescence ratio, strain VP596; C. elegans VP596 Pgst-4::GFP/RFP ratio, 24 h; inhibition, % at 21.8 µM; 0.49% of 360,000 active;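 active means interference check ratio from 0.5 to 1.5 plus GFP to RFP signal ratio inhibition reaching or exceeding a fixed threshold, cut at about 30% in these data, passing the limit was not always enough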
# * marks the source's active call; other numbers are inactive results; . = not tested or not shown.
SMILES,iPSC survival up,H9c2 protect,CRFBP-R2 agonist,CRFR2-BP antag,TAG inh,SKN-1 block
O=C(NCc1n[nH]c(=S)n1-c1ccccc1)c1ccc(S(=O)(=O)N2CCOCC2)cc1,1,-3,-3,8,.,-16
O=C(O)c1cn(C2CCCCC2)c2ccccc2c1=O,-1,2,5,-15,0,2
COc1cccc(-c2nnc3sc(-c4ccccn4)nn23)c1,7,88*,0,-9,.,-4
CC(=O)c1ccc(N2CCN(C(=O)c3ccc(-c4ccccc4)cc3)CC2)cc1,1,-5,-1,18,.,2
CCOC(=O)C1=C(COC(=O)c2ccc([N+](=O)[O-])o2)NC(=O)NC1C (stereo unspecified),0,61*,0,7,14,-20
CCC(C(=O)Nc1c(C)cccc1C)n1c(-c2ccc(=O)[nH]c2)nc2ccccc21 (stereo unspecified),.,.,.,.,.,4
O=C(NCCCN1CCCCC1)c1ccc(CS(=O)c2ccc(Cl)cc2)o1 (stereo unspecified),1,0,0,-1,.,-3
COc1ccc(NC(=O)C2c3ccccc3OCC(=O)N2Cc2cccnc2)cc1 (stereo unspecified),0,.,.,.,.,-3
COc1ccc(C/C(N)=N/OC(=O)COc2ccccc2C)cc1,2,-2,0,39,.,4
COc1cc(/C=C/c2c([N+](=O)[O-])c(=O)n(C)c(=O)n2C)cc(OC)c1OC,0,10,0,-7,.,-8
CC(=O)Nc1ccc(NC(=O)C(C)OC(=O)c2ccc3[nH]c(C)c(C)c3c2)cc1 (stereo unspecified),0,1,0,15,23,-10
CCOC(=O)C(=O)N(C)c1c(CC)nc2c(OCc3ccc(OC)cc3)cccn12,0,8,.,.,-3,13
Cc1ccc(C(=O)CC(=O)COc2ccc(Cl)cc2C)cc1,-2,64*,-2,-4,1,-1
O=C(Cn1nnc(-c2ccc(Cl)cc2)n1)NCc1ccco1,-1,2,2,16,.,0
COCCNC(=O)C(c1ccc(C)o1)N(Cc1ccc(OC)cc1)C(=O)Cn1nnc2ccccc21 (stereo unspecified),-2,6,0,-7,-12,35*
CCOC(=O)N1CCC(NC(=O)c2cc3c(-c4ccccc4F)nn(C)c3s2)CC1,1,50*,0,4,-12,-6
COc1cccc(OC)c1C(=O)Nc1cc(C)nn1-c1nc2ccccc2[nH]1,0,77*,-1,9,33,1
CC1(C)CC[C@]2(C(=O)O)CC[C@]3(C)C(=CC[C@@H]4[C@@]5(C)CC[C@H](O[C@@H]6O[C@H](C(=O)O)[C@@H](O)[C@H](O[C@@H]7OC[C@H](O)[C@H](O)[C@H]7O)[C@H]6O)C(C)(C)[C@@H]5CC[C@]43C)[C@@H]2C1,2,-11,256*,-227,-3,6
N#C/C(=C/c1ccc(N2CCOCC2)o1)c1ccc(Cl)cc1,-3,-20,1,0,.,30
COc1cc(C(=O)Nc2cc3c(cc2N2CCCCC2)n(C)c(=O)n3C)cc(OC)c1OC,0,53*,0,1,.,1
O=C(Nc1ccc(N2CCOCC2)c(Cl)c1)c1cc2ccccc2o1,-5,4,-2,14,.,26
CCC(=O)N1CCCC(C)(C(=O)NS(=O)(=O)c2cccs2)C1 (stereo unspecified),1,2,.,.,17,13
Nc1ccc(Cc2ccc([N+](=O)[O-])cc2)cc1,-1,-7,-3,33,4,24
CCN1CCN(c2ccc(S(=O)(=O)N3CCOCC3)cc2NC(=O)c2cc(Cl)nc3ccccc23)CC1,0,16,-1,82*,0,4
COc1ccc(/C=N/NC(=O)Cc2csc(Nc3cccc(C(F)(F)F)c3)n2)cc1C,2,-3,-1,23,27,37*
SMILES,iPSC survival up,H9c2 protect,CRFBP-R2 agonist,CRFR2-BP antag,TAG inh,SKN-1 block
Cc1ccccc1C(=O)Nc1ccc2c(C#N)c3nc4ccccc4nc3n2c1,-2,65*,84*,-38,.,36*
O=C(c1cccs1)N1CCc2c([nH]c3ccccc23)C1c1ccc(Cl)cc1 (stereo unspecified),4,-15,0,-18,-3,50*
C=CCn1c(COc2ccccc2)nnc1SC(C)C(=O)N/N=C/c1cc(Cl)ccc1O (stereo unspecified),8,67*,0,-14,10,10
O=C(/C=C/c1ccc(Cl)cc1Cl)Nc1ccc(CN2CCOCC2)cc1,-1,-9,11,-52,.,47*
Cc1c(-c2ccccc2)c(=O)oc2cc(O)ccc12,0,-2,-1,6,.,6
CCN(c1ccccc1)c1nc(C#N)nc(N(CC)c2ccccc2)n1,2,-15,1,83*,16,11
Cn1cccc1Cc1nnc(SCC(=O)N2CCN(c3ccccc3)CC2)n1-c1ccc(F)cc1,0,-4,-2,52*,.,3
O=C1C(=O)N(Cc2ccncc2)C(c2ccccc2F)/C1=C(\O)c1ccc2c(c1)OCCO2 (stereo unspecified),0,5,-1,4,.,13
N/C(=N\OC(=O)c1ccc(Cl)cc1)c1ccc(Cl)cc1,1,-15,-1,-9,-8,16
O=C(CCc1ccccc1)NNC(=S)NC(=O)c1ccc(Cl)cc1,.,.,99*,13,.,.
CS(=O)(=O)Nc1nc2n(n1)C(c1ccccc1)C=C(c1ccc(Br)cc1)N2 (stereo unspecified),5,8,139*,-116,10,-11
Oc1c(Br)cc(Br)cc1C=Nc1ccc2c(c1)OCCO2,0,84*,6,-4,-9,5
COc1ccc(C2c3c(ncn(CCN4CCOCC4)c3=N)Oc3ccc4ccccc4c32)cc1 (stereo unspecified),-2,-17,-1,4,31,-9
CC1CCc2c(C(=O)Nc3nccs3)csc2C1 (stereo unspecified),0,-3,-2,-48,.,37*
CCOC(=O)C1(CC2CCCCO2)CCN(Cc2nccn2-c2ccc(OC)cc2)CC1 (stereo unspecified),0,1,-3,52*,2,3
CN(C(=O)CSc1nc(N)cc(=O)[nH]1)C1CCCCC1,0,1,0,-9,1,3
CC(Oc1cccc(Cl)c1)C(=O)Nc1cc(Cl)ccc1N1CCOCC1 (stereo unspecified),0,-8,5,-3,-3,11
